Compound activity: PubChem, National Center for Advancing Translational Sciences (NCATS)
AmpC detergent: inhibitors of E. coli AmpC beta-lactamase with detergent. Potency, µM (highest dose often 114 µM), inactives show top-dose activity change, negative = inhibition, actives largely listed as inhibitors. AmpC hydrolysis of nitrocefin, absorbance 480 nm, 0.01% Triton. 370,000 tested, 0.041% active. AID 485294. P00811;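 further: 0% = no-compound wells and -100% = no-enzyme wells; nearly all actives have a fitted effect of over 25% in size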
Target sequence (P00811 whole entry, looked up): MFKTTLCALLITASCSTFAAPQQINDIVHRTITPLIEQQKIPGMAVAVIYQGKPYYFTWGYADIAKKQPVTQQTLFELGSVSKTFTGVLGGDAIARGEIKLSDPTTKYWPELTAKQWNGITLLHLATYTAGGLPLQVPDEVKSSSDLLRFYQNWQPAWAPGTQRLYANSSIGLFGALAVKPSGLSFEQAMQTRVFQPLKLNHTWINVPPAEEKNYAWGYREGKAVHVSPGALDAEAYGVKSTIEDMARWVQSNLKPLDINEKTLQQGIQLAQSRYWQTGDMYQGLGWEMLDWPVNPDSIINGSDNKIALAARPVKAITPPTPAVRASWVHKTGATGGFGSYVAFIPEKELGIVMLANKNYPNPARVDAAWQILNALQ
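20 mM phosphate pH 7.0 + 0.01% (detergent screen) or 0.0001% Triton X-100; 5.3 nM AmpC reagent; cpd preinc 15 min RT; nitrocefin (800 uM stock) to start; A480 q20 s × 4 min; Activity was normalised to no-enzyme and no-compound control wells.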
Sm TGR block: blocks Schistosoma mansoni thioredoxin glutathione reductase. 360,000 tested, 3% active. Potency, µM (series often up to 114 µM), for the others: at the top dose activity change, negative = inhibition, most hits filed as inhibitors. purified TGR, DTNB reduction, TNB absorbance 405 nm. AID 485364; further: nearly all actives have a fitted effect of over 60% in size
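Kinetic colorimetric format: TGR-catalysed, NADPH-driven DTNB reduction monitored via TNB absorbance. Enzyme dispensed at 20 nM; compound exposure 15 min at room temperature before reaction start.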
AmpC no deterg: inhibitors of E. coli AmpC beta-lactamase without detergent; AmpC nitrocefin hydrolysis, absorbance 480 nm, 0.0001% Triton; P00811; 330,000 tested, 0.52% active; Potency, µM (doses to about 57.1 µM), without a hit: at the top dose activity change, negative = inhibition, usual class: inhibitors; AID 485341;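 further: plate controls were no compound for no effect and no enzyme for full effect; nearly all actives have a fitted effect of over 20% in size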
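20 mM phosphate pH 7.0 + 0.01% (detergent screen) or 0.0001% Triton X-100; 5.3 nM AmpC reagent; cpd preinc 15 min RT; nitrocefin (800 uM stock) to start; A480 q20 s × 4 min; Activity was normalised to no-enzyme and no-compound control wells.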
Active calls of the source: *; u = inconclusive; x = not tested or not shown; ! = not active in a repeat; [ ] = another dose, or the depositor's remark. In the library only some 3.3% were active in any assay of this set; here they are far more common. The call rests on the fitted dose curve; in most records, active means well fitted curve in the direction sought with a large enough effect; inconclusive means small, poorly fitted or top-dose-only effect, or another doubt; inactive means no such curve, though single readings can be large; an effect the other way counts as inactive or inconclusive. Unless noted, on the % scale 0 is the no-effect control and ±100 the full control effect; potency means the concentration at half of the fitted maximal effect.

SMILES	AmpC detergent	Sm TGR block	AmpC no deterg
O=S(=O)(NCC(c1ccco1)S(=O)(=O)c1cccs1)c1ccccc1 (configuration not stated)	0%	0.2µM*	x
Cc1cn2c(=O)cc(COC(=O)c3cccc(NC(=O)C(C)Oc4ccccc4)c3)nc2s1 (configuration not stated)	-2%	-9%	x
CCCc1nnc(NC(=S)Nc2ccccc2)s1	-13%	-2%	-26%
Cc1nn(-c2ccc(F)cc2)c(Cl)c1/C=N/NC(=O)c1cccs1	-1%	0%	28µM*
Cc1cc(C(=O)NCC(=O)O)c(C)o1	-6%	0%	-3%
c1csc(-c2nc3ccccn3c2NC2CCCCC2)c1	u	1%	-19%[11.4 µM]
CCC(C)N1C(=O)/C(=C\c2cnc(N(C)C)nc2)C(=O)NC1=S (configuration not stated)	-1%	10µM*	-1%[2.29 µM]
COc1ccccc1C(=O)Nc1nc2nc(C)c(Cc3ccccc3)c(=O)n2[nH]1	-4%	-11%	x
Cc1cc(C)c(NC(=O)Cn2c(=O)n(CC(=O)NCc3ccccc3Cl)c(=O)c3sccc32)c(C)c1	16%	6%	x
C=CCn1c(Sc2ncc([N+](=O)[O-])s2)n[nH]c1=O	-6%	0.22µM*	-45%
O=S(=O)(CCN1C=CC(C(F)(F)F)=NCC1)c1ccc(F)cc1	9%	-1%	-9%
Cc1ccc(C(=O)N2NC(c3ccc(F)cc3)C3C(=O)N(c4ccc(C)cc4)C(=O)C32)cc1 (configuration not stated)	-12%	-7%	-16%
COc1ccc(C[C@H]2CN3C(=NC[C@@H]3Cc3ccc(O)cc3)N2CCNC(=O)c2ccc(C)c(Br)c2)cc1	5%	-2%	20%
CCN(C(=O)c1cc2c(s1)-c1ccccc1OC2)c1cccc(C(F)(F)F)c1	30%	2%	x
COc1cc(C(=O)NNC(=O)NC2CCCCC2)cc(OC)c1OC	1%	1%	0.25µM*
O=C(Nc1ccccc1)c1ccc2nc(-c3ccco3)c(-c3ccco3)nc2c1	6%	3.2µM*	-58%
COc1cc(NC(=O)NC(C)c2c(-n3cccc3)sc3c2CCN(C)C3)cc(OC)c1 (configuration not stated)	4%	1%	x
CCc1c(C(C)S(=O)(=O)c2ccc(C)cc2)[nH]c(=O)n1-c1ccc(C)cc1 (configuration not stated)	3%	2.8µM*	-9%
COC(=O)C1(C)Nc2ccccc2C(=O)N1c1ccccc1C (configuration not stated)	u	0%	1µM*
Cc1cccc(C(=O)Nc2nnc(SCc3cc(=O)n4cccc(C)c4n3)s2)c1	-4%	4%	x
CCc1nnc(NC(=O)COc2ccc(N(C)S(=O)(=O)c3ccc(C)cc3)cc2)s1	-4%	9%	-16%
O=C(Nc1ccc2c(c1)nc1n2CCN(C2CCCCC2)C1)c1ccco1	1%	u	13%
COc1ccccc1/C=C/C(C)=O	-10%	-8%	-6%
Cc1ccccc1CCNC(=O)c1cc2cc(S(=O)(=O)N3CCCCC3)ccc2n1C	-5%	-8%	x
CCCCOc1ccc(C(=O)N2CCN(CCc3ccncc3)CC2)cc1	4%	-24%	x
SMILES	AmpC detergent	Sm TGR block	AmpC no deterg
Cc1ccc(C)c(NS(=O)(=O)c2ccc3c(c2)Cc2cc(S(=O)(=O)Nc4cc(C)ccc4C)ccc2-3)c1	-9%	-1%	7.9µM*
Cc1ccc(-n2nnnc2CNC(=O)c2ccc(F)cc2)cc1C	17%	6%	x
Cc1occc1-c1nnc(SCC(=O)c2ccc(Cl)cc2)n1CC1CCCO1 (configuration not stated)	-1%	20µM*	2%
Cc1ccc(-n2ncc3c(NC4CCCCCC4)ncnc32)cc1	-2%	2%	x
CCS(=O)(=O)C1=NN2C(=N)/C(=C\c3ccc(OC(=O)c4ccco4)c(Br)c3)C(=O)N=C2S1	2%	45µM*	-44%
CC(=O)c1ccc(OCC(=O)N(C2CCCCC2)C2CCS(=O)(=O)C2)cc1 (configuration not stated)	-5%	5%	1%
Cc1cccc(C(=O)NC(Oc2ccccc2)C(Cl)(Cl)Cl)c1 (configuration not stated)	2%	5%	-2%
Cc1cc(CN(C)C(=O)c2cc(COc3ccc4ncccc4c3)on2)on1	6%	32µM*	0%
CC(=O)c1c(NC(=O)c2ccccc2)[nH]c(-c2ccccc2)nc1=S	u	0%	22µM*
COc1cc(C(=O)OCC(=O)Nc2ccc(N3CCOCC3)cc2)ccc1OCC(C)C	-1%	50µM*	-17%
CC(C)CN1CCc2nc(N3CCN(C)CC3)ncc2C1	8%	-1%	x
COc1ccc(N2CCN(C(c3ccccc3)c3sc4nc(-c5ccco5)nn4c3O)CC2)cc1 (configuration not stated)	1%	3%	x
C/C(=N\NC(N)=S)c1ccc2c(c1)OCCO2	-5%	-10%	-25%
Cc1ccc([N+](=O)[O-])cc1NC(=O)c1ccccc1	1%	3%	-13%
O=S(=O)(c1ccc(NC(=S)NCc2cccnc2)cc1)N1CCCCC1	7%	32µM*	-41%
Cc1cc(C)c2c(c1)C1C=CCC1C(c1ccc(S(=O)(=O)N3CCOCC3)cc1)N2 (configuration not stated)	-7%	1.6µM*	26%
O=C(NCCS(=O)(=O)N1CCN(c2cccc(Cl)c2)CC1)C(c1ccccc1)c1ccccc1	0%	8%	x
O=[N+]([O-])/C(C(Cl)=C(Cl)Cl)=C(/NC1CC1)Sc1ccccc1	3%	4µM*	-1%
COc1cccc(/C=C2\CCc3ccccc3C2=O)c1	-2%	1%	-35%
Cc1cccc(Cc2cnc(NC(=O)C3Cc4ccc(C)cc4C(=O)O3)s2)c1 (configuration not stated)	-1%	2%	x
COc1cccc(CNCCSc2nnnn2C)c1OCc1ccccc1F	-3%	-5%	x
COc1ccc(Nc2ncnc3c2nc2n3CCCCC2)cc1	12%	1%	x
COc1cccc(C2C(=O)N(C3CCCCC3)CC(=O)N2Cc2ccc(Cl)cc2)c1 (configuration not stated)	3%	10%	x
CC1=C(c2ccc(C)c(C)c2)S(=O)(=O)N=C1N1CCC(C(=O)NCCc2ccc(Cl)cc2)CC1	18%	-3%	x
O=C1NC(c2cccc([N+](=O)[O-])c2)=CCN1c1ccccc1O	-9%	45µM*	-30%
SMILES	AmpC detergent	Sm TGR block	AmpC no deterg
Cc1c(C(=O)Nc2ccc(F)c(Cl)c2)sc2nc3n(c(=O)c12)CCC3	24%	4%	x
Cc1ccc(NN2C(=O)C=CC2=O)cc1	-14%	-12%	-9%
COCCCNC(=O)c1ccc(N(C)S(C)(=O)=O)cc1	-12%	28µM*	-43%
COc1ccccc1N1CCN(S(=O)(=O)c2c(C)sc3ncn(CC(=O)N(C)c4ccc(C(C)C)cc4)c(=O)c23)CC1	4%	5%	x
COc1cc(OC)c(NC(=O)C2=C(C)C(=O)OC23CCCCCC3)cc1Cl	11%	5%	x
CC(=O)Nc1ccc(-c2ccc3nnc(C)n3n2)cc1	7%	0%	-23%
COCCn1c(C)cc(C(=O)COc2cccnc2[N+](=O)[O-])c1C	8%	u	10%
N#C/C(=C\c1cccc(OC(=O)c2cccs2)c1)C(N)=O	u	-8%	-26%
O=C(CCl)NC(Cc1ccccc1)c1ccccc1 (configuration not stated)	-4%	22µM*	-19%
CCN(c1cc(C)cc(C)c1)S(=O)(=O)c1nnc(NC(=O)c2ccccc2C)s1	11%	7%	x
